PubChem BioAssay (EPA / NIEHS)
Several values for one entry are separate records, joined by “and”; a condition that tells them apart may be missing. Identical values can stand only once. Inconclusive results are not listed. Some structures have more than one record in an assay (separate samples or runs), and their calls can disagree. Activity calls are given as the source filed them. The calls were made as follows, unless noted: active = hit-call score of the fitted dose curve at least 0.9, where 1 is the maximum; inactive = score below 0.9.

Key:
[1] = CCTE_Deisenroth_AIME_384WELL_CTox_Active: Cytotoxicity Assessment (CTOX) in CCTE's 384-well Estrogen Receptor Transactivation Assay with AIME metabolic competence (metabolism positive), Deisenroth Lab (AID 2284037; active = hit-call score of the fitted dose curve at least 0.9, where 1 is the maximum;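 also: chemicals first conditioned 2 h by alginate-bound induced rat liver S9 before cells; activity means signal loss indicating cell death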)
Method in brief: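 Chemicals pre-incubated 2 hours with alginate-immobilised phenobarbital/beta-naphthoflavone-induced male Sprague Dawley rat liver S9, then conditioned medium applied 24 hour to VM7Luc4E2 cells. Viability by fluorogenic protease substrate; 10-point series 0.002 - 200 uM.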

[2] = target: Estrogen receptor (Homo sapiens) (UniProt P03372); experiment: CCTE_Deisenroth_AIME_384WELL_LUC_Inactive: CCTE's 384-well Estrogen Receptor Transactivation Assay without AIME metabolic competence (ERTA luciferase; metabolism negative), Deisenroth Lab (AID 2284038; active = hit-call score of the fitted dose curve at least 0.9, where 1 is the maximum;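 also: hits raise estrogen receptor luciferase signal so potencies reflect agonists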)
Estrogen receptor (Homo sapiens), sequence (P03372 whole entry, looked up): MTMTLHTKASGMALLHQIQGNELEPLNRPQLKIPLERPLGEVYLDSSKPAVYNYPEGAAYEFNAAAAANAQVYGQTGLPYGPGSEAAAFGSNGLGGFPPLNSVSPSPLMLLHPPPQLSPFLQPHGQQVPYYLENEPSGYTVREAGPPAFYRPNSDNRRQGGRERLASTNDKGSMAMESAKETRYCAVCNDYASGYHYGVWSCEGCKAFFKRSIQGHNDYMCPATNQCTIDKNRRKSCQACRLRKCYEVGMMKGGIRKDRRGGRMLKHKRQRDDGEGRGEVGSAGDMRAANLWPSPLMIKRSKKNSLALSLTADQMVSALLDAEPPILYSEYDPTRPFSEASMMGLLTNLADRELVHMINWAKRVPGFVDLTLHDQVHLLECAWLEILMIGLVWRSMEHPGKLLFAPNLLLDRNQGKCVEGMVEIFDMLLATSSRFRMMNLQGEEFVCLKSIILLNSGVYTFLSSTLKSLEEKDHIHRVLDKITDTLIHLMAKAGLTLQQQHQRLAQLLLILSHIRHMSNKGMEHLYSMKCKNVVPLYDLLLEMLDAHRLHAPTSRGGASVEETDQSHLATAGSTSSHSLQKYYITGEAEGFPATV
Method in brief: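 Metabolism-negative mode: chemicals (10-point, 0.002–200 uM) held 2 h with alginate-water microspheres, then conditioned medium applied to VM7Luc4E2 cells for 24 h. Luciferase induction referenced to 17beta-estradiol.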

[3] = CCTE_Deisenroth_AIME_384WELL_CTox_Inactive: Cytotoxicity Assessment (CTOX) in CCTE's 384-well Estrogen Receptor Transactivation Assay without AIME metabolic competence (metabolism negative), Deisenroth Lab (AID 2284039; active = hit-call score of the fitted dose curve at least 0.9, where 1 is the maximum;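 also: cell viability via live-cell protease substrate cleaved to fluorescent probe; cells exposed 24 h to medium preincubated 2 h with alginate-water beads without S9; loss of fluorescence signal means loss of viability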)
Method in brief: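 VM7Luc4E2 human breast cells received conditioned medium from a 2 h incubation of chemical with alginate-water microspheres (no S9), then were exposed 24 h. Viability was read as protease-substrate cleavage to a fluorescent probe; loss of signal was fitted bidirectionally over 0.002–200 uM.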

[4] = CCTE_Shafer_MEA_dev_active_electrodes_number: CCTE's Neural Network Formation Assay for Number of Active Electrodes, Shafer Lab (AID 2284040; active = hit-call score of the fitted dose curve at least 0.9, where 1 is the maximum;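 as to AC50: potency for loss of active electrodes versus DMSO so lower counts are hits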)
Method in brief: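 Primary rat cortical neurons on 16-electrode MEA wells, exposed from day 0 through day 12 with compound renewed at DIV 5 and 9 feeds. Active electrodes (mean firing ≥5 spikes/min) counted at DIV 5, 7, 9, 12; trapezoidal AUC across days, loss-of-signal versus DMSO.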

[5] = target: Estrogen receptor (Homo sapiens) (UniProt P03372); experiment: CCTE_Deisenroth_AIME_384WELL_LUC_Shift: CCTE's 384-well Estrogen Receptor Transactivation Assay with AIME metabolic competence data shift (ERTA luciferase; difference in metabolism positive and negative), Deisenroth Lab (AID 2284041);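 also: shift is response with S9 minus without S9 so positive means metabolism raised ER signal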
Method in brief: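 Chemicals (0.002–200 uM, 10 points) pre-incubated 2 h with alginate-encapsulated induced male Sprague Dawley rat liver S9 or S9-free, then medium applied 24 h to VM7Luc4E2 cells; luciferase. Endpoint is per-concentration difference, S9-positive minus negative.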

[6] = CCTE_Shafer_MEA_dev_per_burst_interspike_interval: CCTE's Neural Network Formation Assay for Burst Interspike Interval, Shafer Lab (AID 2284044);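 also: mean spike spacing inside bursts as AUC over recordings on days 5 7 9 12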;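 as to AC50: potency for a decrease of within-burst interspike interval below DMSO level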
Method in brief: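 Developmental network-formation MEA in primary rat cortical cultures with exposure spanning days 0–12. Within-burst ISI is averaged per well and integrated across recording days by area under the curve, with DMSO as negative control baseline.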

[7] = CCTE_Shafer_MEA_dev_burst_duration_mean: CCTE's Neural Network Formation Assay for Mean Burst Duration, Shafer Lab (AID 2284045);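 as to AC50: curve fitted for loss meaning shorter burst duration than DMSO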
Method in brief: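 Primary rat cortical neurons on 48-well 16-electrode MEA plates, exposed from day 0 with renewal at DIV 5 and 9; spontaneous activity recorded on days 5, 7, 9, 12. Well-mean burst duration across bursting electrodes, collapsed as trapezoidal AUC; DMSO baseline.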

[8] = CCTE_Shafer_MEA_dev_interburst_interval_mean: CCTE's Neural Network Formation Assay for Mean Interburst Interval, Shafer Lab (AID 2284046);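 also: well-mean interburst interval of bursting electrodes as AUC over four recording days; curve fitted for decrease in interburst interval relative to DMSO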
Method in brief: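 Rat cortical neurons, 1.5 x 10^5 cells/well, 48-well MEA; compound from day 0 through DIV 12, media and treatment renewed DIV 5/9. Recordings DIV 5, 7, 9, 12; well-mean interburst interval → trapezoidal AUC, loss direction vs DMSO.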

[9] = CCTE_Shafer_MEA_dev_network_spike_number: CCTE's Neural Network Formation Assay for Number of Network Spikes, Shafer Lab (AID 2284048);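 as to AC50: fit as a loss of signal meaning fewer network spikes than DMSO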
Method in brief: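 Primary rat cortical neurons on PEI/laminin 48-well MEA plates, dosed from plating day 0 for 12 days, renewed at DIV 5 and 9. Network spike counts recorded DIV 5, 7, 9, 12, collapsed as trapezoidal AUC; DMSO baseline.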

[10] = CCTE_Shafer_MEA_dev_bursting_electrodes_number: CCTE's Neural Network Formation Assay for Number of Bursting Electrodes, Shafer Lab (AID 2284043; active = hit-call score of the fitted dose curve at least 0.9, where 1 is the maximum;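 as to AC50: potency is for loss of bursting electrodes relative to DMSO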)
Method in brief: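 Primary rat cortical neurons plated on 16-electrode MEA wells, exposed from day 0 with compound renewed at DIV 5 and 9. Electrodes bursting ≥1 burst per 2 min counted on days 5, 7, 9 and 12; trapezoidal AUC across days, fitted for loss versus DMSO.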

Measured: AC50

[O-][Cl+]O
active: [7] 15 µM
not listed: [10]
inactive: all other assays above

CCOC(=O)[C@]1(c2ccccc2)Oc2ccccc2[C@@H]1N
inactive: [1] | [3]

C[N+](C)(C)CC1CO1 (stereo unspecified)
inactive: [1] | [2] | [3] | [5]

OCCCBr
inactive: [1] | [2] | [3] | [5]

ClCCOCCCl
inactive: [1] | [3]

c1ccc(N=Nc2ccccc2)cc1
inactive: [1] | [3]

Cc1ccc([N+](=O)[O-])cc1
inactive: [1] | [2] | [3] | [5]

CN(C)C(=O)Nc1ccc(Cl)cc1
inactive: [1] | [3]

C1=Cc2cccc3cccc1c23
inactive: [4] | [10] | [6] | [7] | [8] | [9]

CCC[CH2][Sn]([Cl])([CH2]CCC)[CH2]CCC
active: [4] 0.0428 µM | [10] 0.0406 µM | [6] 0.0392 µM | [7] 0.0302 µM | [8] 0.0762 µM | [9] 0.0565 µM

COP(=S)(OC)SCN1C(=O)c2ccccc2C1=O
inactive: [6] | [7] | [8] | [9]
active: [4] 61.1 µM and 51.5 µM | [10] 32.6 µM and 51.5 µM | [6] 11.2 µM

COC(=O)Nc1nc2ccccc2[nH]1
inactive: [1] | [6] | [7] | [8] | [9]
active: [4] 15.3 µM | [10] 12.5 µM

[Cl-].[Cl-].[Hg+2]
active: [4] 0.543 µM | [10] 0.539 µM | [6] 0.869 µM | [7] 0.881 µM | [8] 0.318 µM | [9] 0.444 µM

CCNS(=O)(=O)C(F)(F)C(F)(F)C(F)(F)C(F)(F)C(F)(F)C(F)(F)C(F)(F)C(F)(F)F
inactive: [1] | [6] | [7] | [8] | [9]
active: [4] 7.41 µM and 2.98 µM | [10] 15 µM and 2.98 µM | [9] 2.98 µM

CC(C)COC(=O)c1ccccc1C(=O)OCC(C)C
inactive: [7] | [9]
active: [10] 13.8 µM | [6] 23.2 µM | [8] 12.8 µM

ClC1=C(Cl)[C@]2(Cl)[C@H]3[C@H]([C@@H]4C=C[C@H]3C4)[C@@]1(Cl)C2(Cl)Cl
active: [4] 5.34 µM | [10] 7.53 µM | [6] 6.26 µM | [7] 3.95 µM | [8] 7.62 µM | [9] 7.56 µM

CCCCOC(=O)c1ccccc1C(=O)OCc1ccccc1
inactive: [6] | [7] | [8] | [9]
active: [4] 22.7 µM | [10] 50.5 µM

CC(C)(O)c1cnn2c(-c3ccc(F)c(-c4c(F)cccc4C#N)c3)cnc2n1
inactive: [6] | [7] | [8] | [9]
active: [4] 5.55 µM | [10] 1.98 µM

Nc1cc(Cl)cc(C(=O)O)c1Cl
inactive: [4] | [10] | [6] | [7] | [8] | [9]

CNC(=O)Oc1cccc2c1OC(C)(C)C2
active: [2] 53.8 µM | [4] 17 µM and 49.6 µM | [5] 45.4 µM | [10] 15 µM and 76.8 µM
not listed: [1]
inactive: all other assays above

Cc1cccc(N)c1N
inactive: [3]

O=C(Nc1ccccc1)c1ccccc1I
inactive: [3]
active: [2] 23.7 µM | [5] 6.87 µM

CC(C)(C)C(O)(CCc1ccc(Cl)cc1)Cn1cncn1 (stereo unspecified)
inactive: [6] | [7] | [8]
active: [4] 5.02 µM | [10] 5.5 µM | [9] 0.801 µM

O=C(Oc1ccc(Br)cc1)N1CCN2CCC1CC2
inactive: [2] | [5]

Clc1ccc(C(c2ccc(Cl)cc2)C(Cl)Cl)cc1
inactive: [7]
active: [4] 4.66 µM | [10] 6.19 µM | [6] 8.24 µM | [8] 8.61 µM | [9] 1.98 µM

Nc1ccc(Cl)cc1N
inactive: [3]

O=P(OCCCl)(OCCCl)OCCCl
inactive: [4] | [10] | [6] | [7] | [8] | [9]

ClC1=C(Cl)C2(Cl)C3C(Cl)C=CC3C1(Cl)C2(Cl)Cl (stereo unspecified)
inactive: [6] | [7] | [9]
active: [4] 4.27 µM | [10] 2.35 µM | [8] 2.32 µM

CCCCCCCCn1sccc1=O
active: [1] 196 µM | [3] 93.9 µM | [5] 14 µM
